# Assay outcomes as filed in PubChem BioAssay.
# Sampled rows, rich in hits. Any-hit rate of the full collection: about 11%.
# HPGD inh: HPGD (human) dehydrogenase inhibition; purified HPGD, NADH fluorescence kinetic, PGE2 substrate; Potency, µM, inactives show at the highest dose activity change, negative = inhibition, hits mostly inhibitors; actives 4.3% (n = 150,000); also: potency is read from the fitted curve at half-maximal effect
# Target sequence (P15428 whole entry, looked up): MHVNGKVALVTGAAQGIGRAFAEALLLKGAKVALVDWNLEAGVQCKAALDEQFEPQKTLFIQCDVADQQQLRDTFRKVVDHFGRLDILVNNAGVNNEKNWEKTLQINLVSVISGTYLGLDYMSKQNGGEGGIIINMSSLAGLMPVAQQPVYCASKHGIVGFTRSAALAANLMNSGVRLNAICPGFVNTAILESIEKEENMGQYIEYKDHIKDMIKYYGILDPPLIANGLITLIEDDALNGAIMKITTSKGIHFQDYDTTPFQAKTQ
#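 NADH formation kinetics: reaction with 30 uM PGE2 and 1 mM NAD+ (final), 20 nM enzyme, Tris-HCl pH 8 with Tween 20, after 15 min compound preincubation at room temperature. Fluorescence change, last versus first of five reads.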
# NPSR antag: blocks cAMP signaling of the human neuropeptide S receptor; actives 1% (n = 220,000); Potency, µM (series often up to 38.3 µM), without a hit: top-dose activity change, negative = inhibition, usual class: inhibitors; CHO-NPSR cells, cAMP TR-FRET, antagonist mode; Q6W5P4; active = well fitted curve in the direction sought with a large enough effect; inconclusive = small, poorly fitted or top-dose-only effect, or another doubt; inactive = no such curve, though single readings can be large; an effect the other way counts as inactive or inconclusive; also: potency is read from the fitted curve at half-maximal effect; nearly all actives have a fitted effect of over 50% in size
# ALDH1A1 block: ALDH1A1 (human) enzyme inhibition; AID 1030; actives 7.3% (n = 220,000); Potency, µM (titrated, usually from 75.3 µM), without a hit: at the highest dose activity, negative = inhibition, usual class: inhibitors; P00352; Purified ALDH1A1, NADH fluorescence, propionaldehyde substrate;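 also: potency is read from the fitted curve at half-maximal effect; plate controls were no enzyme wells and a reference inhibitor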
# IMPase inh: membrane-permeable compound that blocks inositol monophosphatase; 120,000 tested, under 10 active; CHO-M1 cells, IP1 accumulation, HTRF TR-FRET ratio; inhibition (IP1 accumulation), % at 46.1 µM; P97697; active = well fitted curve in the direction sought with a large enough effect in the signal ratio, not every such curve was filed as active; inconclusive = small, poorly fitted or top-dose-only effect, or a change in a side signal; inactive = no such curve, though single readings can be large or run the other way; the % refers to the signal ratio;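 also: cells stimulated with carbachol in lithium chloride buffer; plate controls were DMSO basal wells for no effect and reference inhibitor wells for full effect; higher means more IMPase inhibition seen as more IP1 and lower FRET ratio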
# Target sequence (P97697 whole entry, looked up): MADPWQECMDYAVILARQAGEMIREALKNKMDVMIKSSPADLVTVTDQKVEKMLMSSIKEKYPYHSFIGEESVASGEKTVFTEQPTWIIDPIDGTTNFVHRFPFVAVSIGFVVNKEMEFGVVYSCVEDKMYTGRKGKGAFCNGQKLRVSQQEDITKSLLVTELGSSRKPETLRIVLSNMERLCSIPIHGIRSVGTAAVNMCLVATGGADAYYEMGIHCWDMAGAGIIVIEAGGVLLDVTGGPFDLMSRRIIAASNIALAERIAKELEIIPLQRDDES
#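 The IP-One HTRF competitive assay in carbachol-stimulated CHO-M1 cells quantifies cellular IP1. Compounds spanned up to 46 uM final, and activity is expressed as AC50 from concentration-response fits of the ratio and donor data.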
# IMPase Li cell: membrane-permeable IMPase blocker, potentiated with lithium. actives 0.35% (n = 210,000). AID 1457. Potency, µM (top dose mostly 59.4 µM), for the others: at the highest dose activity, negative = IMPase inhibition, actives largely listed as inhibitors. CHO-M1 cells, IP1 TR-FRET (IP-One), carbachol + lithium; active = well fitted curve in the direction sought with a large enough effect; inconclusive = small, poorly fitted or top-dose-only effect, or another doubt; inactive = no such curve, though single readings can be large; an effect the other way counts as inactive or inconclusive;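 also: IP1 builds up when IMPase is blocked and the TR-FRET signal falls; potency is read from the fitted curve at half-maximal effect; plate controls were basal vehicle for no effect and high inhibitor control for full effect; nearly all actives have a fitted effect of over 50% in size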
#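 IP1 accumulation measured by competitive TR-FRET in lysed CHO-M1 cells after 30 min compound exposure at 37C, with a small lithium addition to potentiate weak responses. Hill-equation AC50 from ratio and donor-channel data.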
# PNC inhibitor: perinucleolar compartment assembly inhibition | activity change (PNC), negative = inhibition, % at 10 µM | PC3M PTB-GFP, PNC prevalence imaging, 16 h; active compounds read low | actives 3.1% (n = 140,000);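 active = readout at or below -70, meaning at least 70% loss of cells showing the perinucleolar compartment, a nuclear body marking cancer cells; inconclusive = readout between -30 and a set limit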;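 also: plate controls were DMSO wells for no effect and camptothecin positive control wells for full effect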
#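 Read-out is percentage of cells bearing a perinucleolar compartment, from automated 20x imaging of fixed, Hoechst-stained PC3M PTB-GFP cells. Cells were seeded 4 h, then exposed 16 h to compound (23 nl of library stock) in duplicate plates.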
# * marks the source's active call; other numbers are inactive results; ? = inconclusive; nt = not tested or not shown; [ ] = another dose, or the depositor's remark. Unless noted, calls follow the shape of the dose curve; as a rule, active = well fitted inhibition curve with a large enough effect (not every such curve was filed as active); inconclusive = small, poorly fitted or top-dose-only effect, or another doubt; inactive = no such curve, though single readings can be large or run the other way. Unless noted, % is scaled to controls: 0 for no effect and ±100 for the full control effect.
SMILES,HPGD inh,NPSR antag,ALDH1A1 block,IMPase inh,IMPase Li cell,PNC inhibitor
C=CCn1c(CSCc2ccccc2)nnc1SCC(=O)N1CCN(c2ccccc2)CC1,nt,?,0.794µM*,7.2,nt,2.2
O=C(COC(=O)CCCN1C(=O)c2ccccc2C1=O)Nc1ncc(Cl)cc1Cl,-16.5%,-22.8%[46.1 µM],-2.7%,4.8,-6.7%[38.3 µM],-100.0*
Cc1oc2ccc(NS(=O)(=O)c3ccc(F)cc3)cc2c1C(=O)O,nt,nt,nt,3.8,nt,nt
Nc1nonc1C(=O)N/N=C/c1ccc(Br)o1,nt,-13.3%,-0.2%,nt,nt,nt
CCOc1ccc(NS(=O)(=O)c2ccc3c(c2)CCN3C(=O)CCC(=O)O)cc1,-8.5%,0.5%[46.1 µM],13.2%,0.2,-14.2%[38.3 µM],64.8
O=C(NCc1ccc(F)cc1)c1cnn2ccccc12,3.1%,-14.8%[46.1 µM],?,6.0,-10.0%[38.3 µM],-84.4*
CC1(C#CC[N+]2(C)CCCCC2)CCC2C(O1)c1ccccc1OC2(C)C (configuration not stated),nt,3.0%,31.6µM*,nt,-1.1%,nt
Nc1c(C(=O)Nc2ccccc2F)sc2nc(Cc3ccccc3)cc(C(F)(F)F)c12,-9.1%,?,2.9%,?,10µM*,18.3
O=C(NCc1ccc(F)cc1)c1ccc(CNc2c(N3CCOCC3)c(=O)c2=O)cc1,nt,6.4%,nt,nt,nt,nt
CCCn1nc(C(=O)Nc2nc3ccccc3[nH]2)c2ccccc2c1=O,-0.7%,2.1%,?,nt,10.1%,?
O=C(Nc1ccccc1N1CCCC1)c1cc2ccccc2o1,-23.2%,?,28.2µM*,0.5,23.1%[38.3 µM],-26.0
CCOC(=O)c1sc(NC(=O)CSc2nnc(Cc3ccccc3)o2)c(C#N)c1C,2µM*,-4.2%[46.1 µM],0.562µM*,-5.8,17.6%[38.3 µM],-13.5
Cc1sc2ncnc(SCC(=O)N3CCCC3=O)c2c1C,25.1µM*,-4.7%[46.1 µM],0.1µM*,-0.7,-24.4%[38.3 µM],-96.9*
O=C1CCC/C(=N\NC(=O)c2ccc(COc3ccccc3-c3ccccc3)cc2)C1,nt,-35.3%,-0.6%,nt,12.7%,nt
CCCOc1ccc(/C(O)=C2/C(=O)C(=O)N(CCOC)C2c2cccnc2)cc1 (configuration not stated),-23.3%,?,-1.5%,-12.0,11.2µM*,13.2
CC1CCN(c2c(NCc3ccc(C(=O)N(C)C4CCCCC4)cc3)c(=O)c2=O)CC1,nt,-26.2%,nt,nt,nt,nt
Cc1[nH][nH]c(=O)c1C(c1ccc(-c2ccc(Cl)c(C(=O)O)c2)o1)c1c(C)[nH][nH]c1=O,nt,0.2%,10µM*,nt,2.3%,nt
Cc1[nH]c2ccccc2c1C(=O)CN1CCN(C2CCCCC2)CC1,-7.6%,-9.1%[46.1 µM],12.6µM*,12.2,27.2%[38.3 µM],?
O=C(CN1C(=O)C2CCCCC2C1=O)N1CCN(c2ccc(F)cc2)CC1 (configuration not stated),nt,0.0%,-12.3%,nt,1.7%,nt
O=C(Nc1cc(C(=O)N2CCCC2)ccc1N1CCCC1)c1ccccc1,25.1µM*,-18.9%[46.1 µM],?,8.9,27.7%[38.3 µM],-111.0*
COc1ccc(N(CC(=O)Nc2ccc(S(=O)(=O)N3CCCC3)cc2)S(C)(=O)=O)cc1OC,1.9%,-17.6%[46.1 µM],?,1.1,5.2%,-7.8
O=C(CC(c1ccccc1)c1ccccc1O)NCc1ccccc1Cl (configuration not stated),15.8µM*,-53.3%,-3.8%,nt,23.8%,?
c1ccc2c(c1)Cc1cc3cc4c(cc3nc1-2)OCO4,?,nt,?,nt,1.2%,nt
O=C(Nc1ccc2c(c1)C(=O)N(CC1CCCO1)C2=O)c1ccc(Cl)c(Cl)c1 (configuration not stated),?,?,?,12.5,49.3%[38.3 µM],?
CC(C)NC(=O)c1ccccc1NC(=O)/C=C/c1cccc([N+](=O)[O-])c1,-6.7%,-26.6%,3.5%,nt,1.9%,?
SMILES,HPGD inh,NPSR antag,ALDH1A1 block,IMPase inh,IMPase Li cell,PNC inhibitor
C[C@H]1O[C@@H](O[C@H]2[C@@H](O)C[C@H](O[C@H]3[C@@H](O)C[C@H](O[C@H]4CC[C@@]5(C)[C@H](CC[C@@H]6[C@@H]5C[C@@H](O)[C@]5(C)[C@@H](C7=CC(=O)OC7)CC[C@]65O)C4)O[C@@H]3C)O[C@@H]2C)C[C@H](O)[C@@H]1O,-4.2%,17.0%,-1.4%,-0.3,13.9%,-89.9*
COc1ccc(NC(=O)COC(=O)Cn2nnc3ccccc32)cc1,nt,4.3%,-9.1%,nt,24.4%,nt
O=C(NC1CCCCC1)C(=O)c1c(-c2ccccc2)[nH]c2ccccc12,-7.9%,-5.5%,-2.1%,nt,7.8%,70.2
O=C(N1CCCCC1)N1CCN(C(c2ccccc2)c2ccccc2)CC1,?,?,-12.4%,4.1,34.6%[38.3 µM],-16.4
S=C1NCN(Cc2ccco2)CN1Cc1ccco1,nt,-16.1%,?,nt,nt,nt
COc1cccc(N2CCN(c3ncnc4c3[nH]c3ccccc34)CC2C)c1 (configuration not stated),-24.2%,10µM*,35.5µM*,6.9,9.6%,?
Cc1ccc(S(=O)(=O)N2CCCC(C(=O)NCCC3=CCCCC3)C2)cc1 (configuration not stated),2.3%,-5.4%[46.1 µM],-8.6%,1.9,44.6%[38.3 µM],12.4
C/C(=N\Nc1ccc(C(=O)O)cc1)c1ccc(Br)cc1,nt,18.2%,5.6%,nt,nt,nt
Cc1cccc(C(=O)c2cnc3ccccc3c2-c2ccccc2)c1,?,?,12.6µM*,12.4,44.1%[38.3 µM],-8.0
CSc1ccc(OC2CCCCC2NS(=O)(=O)c2ccc(Cl)cc2)cc1 (configuration not stated),-12.6%,-20.3%,0.447µM*,nt,3.5%,3.2
O=C(CCn1c(=S)oc2ccccc21)N1CCN(c2ccc(F)cc2)CC1,nt,-2.1%,nt,nt,nt,nt
C[C@@H]1Cc2c(O)c(O)cc(O)c2C(=O)O1,nt,15.9%,nt,nt,nt,nt
CC(=O)N/C(=C/c1ccc(OS(=O)(=O)c2ccc(C)cc2)cc1)C(=O)NCCO,-21.6%,13.8%,-9.1%,nt,-2.7%,-2.7
CC(C)Cn1c(SCC(=O)Nc2ncccn2)nc2ccccc21,nt,-1.8%,?,nt,0.4%,nt
Cc1cccc(CNc2ccnc(-c3ccoc3)n2)c1,?,nt,12.6µM*,nt,15.5%,nt
C/C(CC(=O)Nc1ccc(Cl)cc1Cl)=N\NC(N)=S,-13.2%,-1.6%[46.1 µM],?,-3.5,5.1%[38.3 µM],?
CC(C)CCn1c(Sc2nc3ccccc3s2)nc2c1c(=O)[nH]c(=O)n2C,nt,?,11.2µM*,8.5,nt,?
CCc1ccc(NC(=O)C2CCC(CNS(=O)(=O)c3cccs3)CC2)cc1 (configuration not stated),nt,nt,nt,5.9,nt,nt
CC(=O)c1ccc(-c2c(C)cc3oc(=O)cc(-c4ccccc4)c3c2C)cc1,?,nt,-15.2%,nt,19.6%,nt
